Among the data in PubChem BioAssay are growth inhibition, inhibition and outcome values, retold here.

Test [1] can be described thus: antimalarial activity against Dd2 strain (AID 2302;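 active = growth inhibition above 50% at the single 2 µM test dose, taken to imply half-maximal potency below 2 µM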;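 also: 0% = DMSO untreated growth and 100% = chloroquine plus artemisinin killed control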). The settings on record: P. falciparum Dd2 in RBCs, LDH growth readout, 72 h; at 2 µM; active compounds read high.
The nature of test [2]: human hepatoma cell viability loss – ATP luminescence, cytotoxicity control for P. falciparum antimalarial project, primary screen (AID 2303;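 active = inhibition above 50%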;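 also: 0% = DMSO wells and 100% = digitonin-killed cells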). The settings on record: HepG2 viability, 24-48 h, at 10 µM, active compounds read high.
In test [3] the target is L-lactate dehydrogenase (Plasmodium falciparum (isolate CDC / Honduras)) (UniProt Q27743). Nature of the test: PfLDH activity inhibition – cell lysate, 3D7 strain, counter-screen for P. falciparum growth inhibition project (AID 2304).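 Also: 0% = vehicle and 100% = reference inhibitor.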 The conditions noted are these: P. falciparum 3D7 crude extract, LDH APAD/NBT absorbance; at 2 µM; active compounds read high.
A short description of test [4]: inhibition of 3D7 malaria parasite growth – strain 3D7 (AID 2306).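 Also: 0% = DMSO wells and 100% = chloroquine plus artemisinin control wells.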 The settings on record: P. falciparum 3D7 erythrocytic growth, LDH absorbance, 72 h; at 2 µM; active compounds read high.
Test [5] concerns the target Calcium-dependent protein kinase 1 (Plasmodium falciparum (isolate 3D7)) (UniProt P62344). The test is described as follows: PfCDPK1 kinase inhibitors, biochemical, TCAMS library (AID 1159585; cut-off not given, nearly all actives have IC50 up to about 0.98 µM;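 also: inhibitors leave more ATP so luminescence rises with inhibition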). The conditions noted are these: recombinant PfCDPK1, Kinase-Glo ATP depletion luminescence. (In general: In Kinase-Glo more light means more ATP remaining.)
Test [6] has as its target Plasmodium falciparum protein kinase 6 (PK6, PF3D7_1337100) (UniProt Q8IDW1). Nature of the test: PfPK6 kinase inhibitors, biochemical, TCAMS library (AID 1159586). The conditions noted are these: recombinant PfPK6, Kinase-Glo ATP depletion luminescence.
In test [7] the target is Protein kinase 7 (PK7), Plasmodium falciparum 3D7 (PF3D7_0213400) (UniProt Q7YTF7). Nature of the test: inhibition of Plasmodium PK7 catalytic activity – biochemical, TCAMS antimalarial set, Kinase-Glo luminescence (AID 1159587). The settings on record: recombinant PfPK7, Kinase-Glo ATP depletion luminescence.
Test [8] deals with Calcium-dependent protein kinase 4 (Plasmodium falciparum (isolate 3D7)) (UniProt Q8IBS5). Nature of the test: PfCDPK4 kinase inhibitors, biochemical, TCAMS library (AID 1159588; cut-off not given, nearly all actives have IC50 up to about 0.91 µM). The conditions noted are these: recombinant PfCDPK4, Kinase-Glo ATP depletion luminescence.

Structures are written as SMILES. A number with no mark means an inactive call. For some assays here: Potency and affinity values are given separately. Active and inactive are the calls of the source. Unless noted, no rule for the calls is given here.

L-lactate dehydrogenase (Plasmodium falciparum (isolate CDC / Honduras)), sequence (Q27743 whole entry, looked up): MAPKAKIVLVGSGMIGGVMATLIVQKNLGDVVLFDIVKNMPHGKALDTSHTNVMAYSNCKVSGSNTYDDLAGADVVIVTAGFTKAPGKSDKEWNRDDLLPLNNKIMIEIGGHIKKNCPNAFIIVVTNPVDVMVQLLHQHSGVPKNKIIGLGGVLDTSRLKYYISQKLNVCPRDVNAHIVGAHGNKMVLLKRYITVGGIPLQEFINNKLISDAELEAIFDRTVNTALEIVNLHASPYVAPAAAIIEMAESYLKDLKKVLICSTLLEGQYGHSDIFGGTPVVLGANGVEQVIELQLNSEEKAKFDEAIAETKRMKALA
Calcium-dependent protein kinase 4 (Plasmodium falciparum (isolate 3D7)), sequence (Q8IBS5 whole entry, looked up): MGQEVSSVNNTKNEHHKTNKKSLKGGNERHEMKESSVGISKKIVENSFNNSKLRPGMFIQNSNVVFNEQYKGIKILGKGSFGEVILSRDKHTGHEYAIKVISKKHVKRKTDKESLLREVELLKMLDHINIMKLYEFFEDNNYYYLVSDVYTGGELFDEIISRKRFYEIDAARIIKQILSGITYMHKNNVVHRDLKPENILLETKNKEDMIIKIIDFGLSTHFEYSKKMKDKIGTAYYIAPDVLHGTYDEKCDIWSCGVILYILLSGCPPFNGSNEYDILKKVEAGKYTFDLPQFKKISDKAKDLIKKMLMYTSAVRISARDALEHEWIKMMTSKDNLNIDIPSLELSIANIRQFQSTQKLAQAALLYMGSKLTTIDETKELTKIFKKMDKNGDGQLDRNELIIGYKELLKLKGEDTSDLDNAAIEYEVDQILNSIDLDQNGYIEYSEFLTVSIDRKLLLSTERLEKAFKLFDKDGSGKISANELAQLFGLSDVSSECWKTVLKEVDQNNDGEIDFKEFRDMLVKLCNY
Plasmodium falciparum protein kinase 6 (PK6, PF3D7_1337100), sequence (Q8IDW1 1-305): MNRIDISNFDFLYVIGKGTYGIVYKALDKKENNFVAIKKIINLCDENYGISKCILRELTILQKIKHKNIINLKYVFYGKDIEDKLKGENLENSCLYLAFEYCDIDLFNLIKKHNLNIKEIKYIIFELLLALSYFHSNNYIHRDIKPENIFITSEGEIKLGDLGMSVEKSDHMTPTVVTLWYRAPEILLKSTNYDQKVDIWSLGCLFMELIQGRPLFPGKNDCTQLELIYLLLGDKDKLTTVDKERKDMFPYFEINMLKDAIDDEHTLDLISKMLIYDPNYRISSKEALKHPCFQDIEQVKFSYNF
Protein kinase 7 (PK7), Plasmodium falciparum 3D7 (PF3D7_0213400), sequence (Q7YTF7 1-343): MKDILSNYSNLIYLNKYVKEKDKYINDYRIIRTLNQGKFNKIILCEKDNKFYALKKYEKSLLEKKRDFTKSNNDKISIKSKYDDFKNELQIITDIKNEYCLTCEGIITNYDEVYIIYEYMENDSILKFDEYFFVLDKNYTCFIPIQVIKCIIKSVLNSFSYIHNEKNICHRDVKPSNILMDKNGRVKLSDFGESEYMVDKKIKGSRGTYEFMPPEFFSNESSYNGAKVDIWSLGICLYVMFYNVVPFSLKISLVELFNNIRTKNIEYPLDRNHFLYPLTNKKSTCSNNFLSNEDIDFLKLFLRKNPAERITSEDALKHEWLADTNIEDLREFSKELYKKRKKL
Calcium-dependent protein kinase 1 (Plasmodium falciparum (isolate 3D7)), sequence (P62344 whole entry, looked up): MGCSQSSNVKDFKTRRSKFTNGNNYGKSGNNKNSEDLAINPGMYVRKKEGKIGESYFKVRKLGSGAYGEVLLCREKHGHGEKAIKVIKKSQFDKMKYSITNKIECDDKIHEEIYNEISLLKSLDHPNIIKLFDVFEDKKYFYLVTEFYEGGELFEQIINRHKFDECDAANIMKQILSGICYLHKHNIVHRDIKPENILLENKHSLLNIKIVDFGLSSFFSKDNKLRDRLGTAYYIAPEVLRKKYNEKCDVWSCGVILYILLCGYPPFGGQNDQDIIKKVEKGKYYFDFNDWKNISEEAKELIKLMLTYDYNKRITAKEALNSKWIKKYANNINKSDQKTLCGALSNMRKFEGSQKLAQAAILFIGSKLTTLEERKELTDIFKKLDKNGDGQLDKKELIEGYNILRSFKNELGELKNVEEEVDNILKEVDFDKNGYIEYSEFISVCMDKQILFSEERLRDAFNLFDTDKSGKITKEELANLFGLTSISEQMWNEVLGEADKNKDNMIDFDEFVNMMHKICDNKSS

By inhibition is commonly meant the drop in the measured response relative to a control, in per cent. As to `COc1ccc2nccc(NN=Cc3ccc(N(C)C)cc3)c2c1`, the growth inhibition was 95% (active) in test [1] and 101% (active) in test [4]. Also, the inhibition is 4% in test [2] and -6% in test [3]. For the same compound, the outcome in test [5], in test [6], in test [7] and in test [8] was inactive.
Take `CCn1cc(CN2CCCC(C(=O)Nc3ccc(-c4nc5ccccc5[nH]4)cc3)C2)cn1` (configuration not stated): the figures for the growth inhibition in test [1] and in test [4] were 26% and 100% (active), respectively. For the same compound, the inhibition in test [2] was 8%; in test [3], -1%. Also, the result in test [5], in test [6], in test [7] and in test [8] was inactive.
Regarding `COc1ccc(C=C2SC(=O)NC2=Nc2ccccc2)c(OC)c1`, the growth inhibition was 89% (active) in test [1] and 91% (active) in test [4]. Besides, the inhibition in test [2] was 51% (active); in test [3] it was -3%. Also, the outcome in test [5], in test [6], in test [7] and in test [8] was inactive.
In the case of `COc1ccc2nccc([C@@H](O)CN3CCC(NCc4cc5cccc6c5n(c4=O)CCC6)CC3)c2c1`, the growth inhibition was 97% (active) in test [1] and 98% (active) in test [4]. For the same compound, the inhibition in test [2] is 33%; in test [3], 1%. Besides, the result in test [5], in test [6], in test [7] and in test [8] was inactive.
`CC(C)COc1ccc(Cl)cc1Cc1ccc(-c2nc3ccc(N4CCN(C)CC4)cc3[nH]2)o1`: the growth inhibition is 41% in test [1] and 102% (active) in test [4]. In addition, the inhibition in test [2] was 6%; in test [3], 0%. Moreover, the result in test [5], in test [6], in test [7] and in test [8] was inactive.
As for `CCCC(CC)n1ccc2c3c(N)nc(N)nc3ccc21` (configuration not stated), the growth inhibition in test [1] is 97% (active); in test [4], 94% (active). For the same compound, the inhibition was 67% (active) in test [2] and 0% in test [3]. Further, the outcome in test [5], in test [6], in test [7] and in test [8] was inactive.
Turning to `COc1cccc2c(NN=Cc3cccc(Cl)c3)ccnc12`, the growth inhibition in test [1] was 77% (active); in test [4], 101% (active). The inhibition in test [2] is 19%; in test [3], 6%. For the same compound, the result in test [5], in test [6], in test [7] and in test [8] was inactive.
On to `CCOc1ccc(Nc2nc(N)c3ccccc3n2)cc1`, for which the growth inhibition in test [1] is 6%; in test [4], 90% (active). Also, the inhibition in test [2] is 28%; in test [3] it was 2%. For the same compound, the result in test [5], in test [6], in test [7] and in test [8] was inactive.
Take `Cc1cccc2[nH]c(-c3ccc(-c4cccc(CNCc5cccc(N)c5)c4)s3)nc12`: the growth inhibition in test [1] is 85% (active); in test [4], 102% (active). In addition, the figures for the inhibition in test [2] and in test [3] were 15% and -4%, respectively. The result in test [5], in test [6], in test [7] and in test [8] was inactive.
For the compound `FC(F)(F)c1cc(Nc2ccc(Oc3ccccc3)cc2)c2cc(-c3ccncc3)ccc2n1`, the growth inhibition was 70% (active) in test [1] and 102% (active) in test [4]. The inhibition in test [2] was -12%; in test [3] it was -2%. For the same compound, the outcome in test [5], in test [6], in test [7] and in test [8] was inactive.
Consider `C=CCc1cc(Br)ccc1OCCCOc1c(C)nc(N)nc1N`, for which the results for the growth inhibition in test [1] and in test [4] were 96% (active) and 94% (active), respectively. Also, the inhibition is 56% (active) in test [2] and -3% in test [3]. Besides, the result in test [5], in test [6], in test [7] and in test [8] was inactive.
`Cc1ccc2nc(C)cc(NN=Cc3ccc([N+](=O)[O-])cc3)c2c1`: the growth inhibition in test [1] is 15%; in test [4], 102% (active). In addition, the figures for the inhibition in test [2] and in test [3] were 10% and 3%, respectively. The outcome in test [5], in test [6], in test [7] and in test [8] was inactive.
As to `Cc1cc(=O)[nH]c(NC#N)n1`, the values for the growth inhibition in test [1] and in test [4] were 3% and 99% (active), respectively. The inhibition is 8% in test [2] and 0% in test [3]. Also, the outcome in test [5], in test [6], in test [7] and in test [8] was inactive.
As to `O=[N+]([O-])c1ccccc1C=NNc1ccnc2ccc(C(F)(F)F)cc12`, the growth inhibition was 36% in test [1] and 100% (active) in test [4]. Further, the inhibition in test [2] was 6%; in test [3], -3%. For the same compound, the result in test [5], in test [6], in test [7] and in test [8] was inactive.
For `CC(C)(C)c1cc(NC2CC2)nc(-c2ccccn2)n1`, the values for the growth inhibition in test [1] and in test [4] were 79% (active) and 94% (active), respectively. The inhibition is 7% in test [2] and -7% in test [3]. In addition, the outcome in test [5], in test [6], in test [7] and in test [8] was inactive.
On to `COc1ccc(Oc2ccc(-c3c(C)[nH]c(C)c(Cl)c3=O)cc2)cc1`, for which the growth inhibition in test [1] and in test [4] was 97% (active) each time. Moreover, the inhibition in test [2] is -2%; in test [3] it was -3%. Further, the outcome in test [5], in test [6], in test [7] and in test [8] was inactive.
As to `Cc1cc(Nc2ccc(Cl)cc2)n2nc(C(F)(F)F)nc2n1`, the values for the growth inhibition in test [1] and in test [4] were 95% (active) and 97% (active), respectively. For the same compound, the inhibition is 5% in test [2] and -1% in test [3]. For the same compound, the result in test [5], in test [6], in test [7] and in test [8] was inactive.
As for `CN1CCC(N2CCN(c3ccc4c(=O)nc(CCc5cccc(F)c5F)n(CC(=O)N(C)Cc5ccc(-c6ccc(C(F)(F)F)cc6)cc5)c4n3)CC2)CC1`, the values for the growth inhibition in test [1] and in test [4] were 99% (active) and 100% (active), respectively. The inhibition in test [2] was 15%; in test [3], 2%. Moreover, the result in test [5], in test [6], in test [7] and in test [8] was inactive.
Take `Nc1nc(N)c2cc(S(=O)(=O)c3ccc4ccccc4c3)ccc2n1`: the growth inhibition in test [1] is 51% (active); in test [4], 95% (active). Also, the inhibition was 14% in test [2] and 3% in test [3]. For the same compound, the outcome in test [5], in test [6], in test [7] and in test [8] was inactive.
